In the library only some 8.6% were active in any assay of this set; here they are far more common.
LASV entry inh = qHTS for Inhibitors of binding or entry into cells for Lassa Virus; actives 4.1% (n = 18,000); Potency, µM (top dose mostly 49.2 µM), for the others: at the highest dose activity change, negative = inhibition, hits mostly inhibitors; Lassa virus pseudotyped entry inhibition, cell-based qHTS
Marburg entry = qHTS for Inhibitors of binding or entry into cells for Marburg Virus; Marburg virus pseudotype entry/binding inhibition, cell-based; Potency, µM (series often up to 49.2 µM), for the others: at the highest dose activity change, negative = inhibition, actives largely listed as inhibitors; actives 6.5% (n = 18,000)
The depositor's hits bear a star; [ ] = remark or other dose. Calls follow the shape of the full dose curve; tested in HEK293 cells. % is scaled to controls: 0 for no effect and ±100 for the full control effect; potency is read from the fitted curve at half-maximal effect.

For Oc1ccc(Cl)cc1Cc1ccccc1 the results were LASV entry inh 25µM* and Marburg entry -16%[107 µM].
`COc1cc([C@@H]2c3cc4c(cc3C(OC3OC5COC(C)OC5C(O)C3O)C3COC(=O)[C@@H]32)OCO4)cc(OC)c1O` (some centres undefined) gave LASV entry inh 7.9µM* and Marburg entry 25µM*.
`CCN1C(=NCc2cccc(C(F)(F)F)c2)NC(c2ccccc2)C(C(=O)OC)=C1C` (centres undefined) gave LASV entry inh 5%[8.59 µM] and Marburg entry inconclusive.
COCC1=C(C(=O)OC)C(c2ccccc2)N(C(C)=O)C(=O)N1 (centres undefined) was read as LASV entry inh 30%[8.59 µM] and Marburg entry 1%[8.59 µM].
`COc1ccc2c(c1)[C@@]1(OCCC=C[C@@H]1C)C(=O)N2CC=C(C)CCC=C(C)C` gave LASV entry inh 23%[8.59 µM] and Marburg entry -10%[8.59 µM].
Cc1ccc2[nH]c(O)c(N=Nc3ccc(S(N)(=O)=O)cc3)c2c1 was read as LASV entry inh inconclusive and Marburg entry 85%.
CS(=O)(=O)CCNCc1coc(-c2ccc3ncnc(Nc4ccc(OCc5ccccc5)cc4)c3c2)c1 was read as LASV entry inh -69% and Marburg entry inconclusive.
Screening C[C@H]1[C@H]2Cc3ccc(O)cc3[C@]1(C)CCN2CCc1ccccc1 returned LASV entry inh 32µM* and Marburg entry 18µM*.
For CCN(CC)CCNC(C(=O)OCCC(C)C)c1ccccc1 (centres undefined) the results were LASV entry inh -10% and Marburg entry inconclusive.
C=CCc1ccc(O)c(-c2cc(CC=C)ccc2O)c1 was read as LASV entry inh -14% and Marburg entry 9%.
For CC(C)C[C@@H](NC(=O)OCC1c2ccccc2-c2ccccc21)C(=O)O the results were LASV entry inh 14% and Marburg entry 9%.
Screening COc1cccc(COc2cc(-n3cnc4ccccc43)sc2C(N)=O)c1 returned LASV entry inh inconclusive and Marburg entry 13µM*.
`COC(=O)C1=C(C)N(Cc2ccccc2)C(=S)NC1CCc1ccccc1` (centres undefined) gave LASV entry inh -3%[8.59 µM] and Marburg entry 38%[8.59 µM].
O=C(O)c1ccccc1[O-].O=C(O)c1ccccc1[O-].[Zn+2] was read as LASV entry inh -15% and Marburg entry 6%.
O=C1N(CC2CC2)c2cccc(Br)c2[C@@]12O[C@H](COc1ccccc1)CC1=CCCC12 (some centres undefined) was read as LASV entry inh -7%[8.59 µM] and Marburg entry inconclusive.
Cc1[nH]c(/C=C2\C(=O)Nc3ccc(S(=O)(=O)N(C)c4cccc(Cl)c4)cc32)c(C)c1C(=O)N1CCN(C)CC1 was read as LASV entry inh inconclusive and Marburg entry 10µM*.
For OC(C#CCN1CCCC1)(c1ccccc1)c1ccccc1 the results were LASV entry inh -4% and Marburg entry -10%.
For CC1=C(/C=C/C(C)=C/C=C/C(C)=C/C=C/C=C(C)/C=C/C=C(C)/C=C/C2=C(C)C[C@@H](O)CC2(C)C)C(C)(C)C[C@H](O)C1 the results were LASV entry inh 28µM* and Marburg entry 9%.
For O=C(C1CCCCC1)N1C[C@H](O)[C@H](n2cc(C3CC3)nn2)C[C@@H]1c1ccccc1 the results were LASV entry inh 2% and Marburg entry 22%.
For CC(=O)N[C@@H](CC(=O)N[C@@H](CCC(=O)O)C(=O)O)C(=O)O the results were LASV entry inh 5% and Marburg entry 3%.
Screening N#Cc1ccc2c(c1)C[C@]1(c3ccsc3)Oc3c(c(=O)oc4ccc(F)cc34)[C@@H]2O1 returned LASV entry inh -3%[8.59 µM] and Marburg entry 2%[8.59 µM].
Screening C=C(CO[C@@H]1C=C[C@@H](c2ccccc2)O[C@@H]1CO)c1ccccc1 returned LASV entry inh -24%[8.59 µM] and Marburg entry -2%[8.59 µM].
Screening CCCCCC(=O)N1C[C@@H](n2cc(-c3ccc(F)cc3)nn2)[C@H](O)C[C@H]1c1ccc(OC)cc1 returned Marburg entry -35%.
Screening CC1=C(\C=C/C(C)=C/C=C\C(C)=C\C(=O)O)C(C)(C)CCC1 returned LASV entry inh -1% and Marburg entry inconclusive.
For CCCCCCC(=O)O[C@H]1CC[C@H]2[C@@H]3CCc4cc(O)ccc4[C@H]3CC[C@]12C the results were LASV entry inh 32µM* and Marburg entry 4%.

Screens: PubChem BioAssay, National Center for Advancing Translational Sciences (NCATS)
